Screen size: about 420,000 compounds; about 64,000 (15%) were called active. About 27% were inconclusive and are not listed. Calls follow the shape of the dose curve; as a rule, active = well fitted inhibition curve with a large enough effect; inconclusive = small, poorly fitted or top-dose-only effect; inactive = flat fitted curve, though single readings scatter. These entries were drawn from the full list.
Assay: qHTS for Inhibitors of human tyrosyl-DNA phosphodiesterase 1 (TDP1): qHTS in cells in absence of CPT; also: nearly all actives have a fitted effect of over 55% in size
Conditions: DT40 Tdp1-/- hTDP1 cells, no CPT, ATP luminescence, 48 h; activity change, negative = growth inhibition: at 46.2 µM (top of the series)
In short: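 DT40 Tdp1-/-;hTDP1 cells, no CPT (DMSO vehicle only), 400 cells/well; compounds pin-transferred; ≥48 hr, 37 °C; CellTiter-Glo 30 min RT dark, luminescence read.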
% is scaled to controls: 0 for no effect and ±100 for the full control effect; potency is read from the fitted curve at half-maximal effect.

Row | Structure (SMILES) | activity change, negative = growth inhibition | Potency
1 | O=C(NCc1ccco1)/C(=C/c1cccc([N+](=O)[O-])c1)NC(=O)c1ccco1 | -7.01% (inactive) | 
2 | COc1ccccc1-c1nn(Cc2ccccc2)cc1C(=O)N1CCN(c2ncccn2)CC1 |  | 16.4 µM (active)
3 | CCOc1ccc(NS(=O)(=O)c2ccc(OCC(=O)NCCCOC)cc2)cc1 | -13% (inactive) | 
4 | CC(=O)c1cccc(NC(=O)c2ccncc2)c1 | -20.5% (inactive) | 
5 | CO/N=C(\C(=O)N[C@@H]1C(=O)N2C(C(=O)O)=C(C[N+]3(C)CCCC3)CS[C@H]12)c1csc(N)n1 | -2.94% (inactive) | 
6 | COc1ccc2oc(=O)c(C(=O)N3CCCc4ccccc43)cc2c1 | -27.3% (inactive) | 
7 | COc1ccc(CN2CCCC(C(=O)c3ccc(Cl)cc3)C2)cc1Cn1cncn1 (stereo not drawn) |  | 18.4 µM (active)
8 | CC1CN(Cc2ccccc2)C(=S)NC1=O (stereo not drawn) | -1.83% (inactive) | 
9 | Cc1ccccc1NC(=O)c1nn(-c2ccc(F)c(F)c2)ccc1=O | 0.98% (inactive) | 
10 | Cc1cccc(C(=O)OC(C)CN2CCN(C)CC2)c1 (stereo not drawn) | -23.2% (inactive) | 
11 | COc1ccc(NC(=O)CCNC(=O)Cn2cnc3sc4c(c3c2=O)CCCC4)cc1OC | -4.24% (inactive) | 
12 | Cc1cc(O)c(C(c2ccccc2)N2CCN(c3ccccc3F)CC2)c(=O)n1Cc1ccco1 (stereo not drawn) | 1.79% (inactive) | 
13 | COC(=O)[C@]1(C)N[C@H](CN(C)C(=O)c2ccc(C(C)(C)C)cc2)[C@@H]2C(=O)N(C)C(=O)[C@@H]21 | -8.27% (inactive) | 
14 | Cc1c(C(=O)NCCN(C)C)oc2ccc(S(=O)(=O)N3CCCC3)cc12 | -8.67% (inactive) | 
15 | O=C(CCc1nnc2ccc(NCCCN3CCCC3=O)nn12)NCc1ccccc1Cl | -18.4% (inactive) | 
16 | Cc1nnc(C)n1/N=C/c1ccc(C(C)C)cc1 | -3.59% (inactive) | 
17 | COc1ccccc1C(=O)COC(=O)COc1ccc(C#N)cc1 | 5.36% (inactive) | 
18 | Clc1ccc(Nc2ncnc3c2nnn3Cc2ccccc2)cc1 | -17.1% (inactive) | 
19 | CC(C)c1ccc(C2C(C#N)=C(N)Oc3c2oc(CO)cc3=O)cc1 (stereo not drawn) | -11.5% (inactive) | 
20 | CC(C)C1CC2=C(C(=O)OC(C)(C)O2)C(c2ccc(F)cc2)O1 (stereo not drawn) | -0.527% (inactive) | 
21 | Cc1cc(C)nc(NC(=O)Nc2ccccc2C(F)(F)F)n1 |  | 18.4 µM (active)
22 | CC(C)/C=N/NC(=O)c1cc(Br)ccc1O | -12.7% (inactive) | 
23 | COc1ccc(/C=C2\SC(=S)N(CCCC(=O)NC3CCCC3)C2=O)cc1OC |  | 16.4 µM (active)
24 | COc1ccc2oc(N)c(C=O)c(=O)c2c1 | 0.424% (inactive) | 
25 | COC(=O)CC1C(C)(C)C(OC(C)=O)C2CC3=C4CC(=O)OC(c5ccoc5)[C@]4(C)CCC3[C@@]1(C)C2=O (stereo partly drawn) | -19.3% (inactive) | 
26 | Cc1ccc(C(=O)Nc2ccc3[nH]c(=O)c(=O)[nH]c3c2)cc1 | 1.61% (inactive) | 

Row | Structure (SMILES) | activity change, negative = growth inhibition | Potency
27 | COc1ccc(NC(=O)CCNC(=O)Cn2ccc3ccccc3c2=O)c(OC)c1 | -7.11% (inactive) | 
28 | CCOC(=O)CNC(=O)/C(=C\c1ccc(F)cc1)NC(=O)c1ccccc1 | -0.762% (inactive) | 
29 | CC1(C)CCc2nc(SCc3ccccc3)c(C#N)cc2C1 | -1.89% (inactive) | 
30 | CC1C(=O)N(Cc2ccccc2)c2ccccc2N1C(=O)c1ccccc1 (stereo not drawn) |  | 13 µM (active)
31 | CCc1c(C)sc(NC(=O)OC)c1C(=O)N1CCOCC1 | -12.6% (inactive) | 
32 | CC(OC(=O)c1ccc(-n2cnnn2)cc1)C(=O)NCc1ccccc1 (stereo not drawn) | -20.2% (inactive) | 
33 | Cc1cc(N/C=C\C(=O)c2ccc(Cl)c(Cl)c2)no1 | -14.7% (inactive) | 
34 | CC(O)c1nc2ccccc2n1Cc1ccc([N+](=O)[O-])cc1 (stereo not drawn) | 9.29% (inactive) | 
35 | O=C(c1ncn2c1c(=O)[nH]c1ccccc12)N1CCc2ccccc2C1 | -20.7% (inactive) | 
36 | C[C@H](CO)N1C[C@H](C)[C@@H](CN(C)C(=O)NC2CCCCC2)Oc2ccc(NC(=O)c3ccncc3)cc2C1=O | 3.93% (inactive) | 
37 | COc1cccc(C2Nc3cccc4cccc(c34)N2)c1 | -16.5% (inactive) | 
38 | CC1(C)CC(N2CCN(C(c3ccccc3)c3ccccc3)CC2)=CC(=[N+]2CCCCC2)C1 |  | 0.164 µM (active)
39 | C[N+](C)(C)CCNC(=O)c1c(O)c2c([nH]c1=O)CCCC2 | -16.4% (inactive) | 
40 | NC(=O)c1ccsc1NC(=O)COC(=O)COc1ccc(C=O)cc1 | 14.7% (inactive) | 
41 | CN(CC#CCC(c1ccccc1)c1ccccc1)C(C)(C)C |  | 17.8 µM (active)
42 | CCOC(=O)C1=C(CNC2CCCCC2)NC(=O)NC1c1cc(C)ccc1C (stereo not drawn) |  | 20.6 µM (active)
43 | CCOC(=O)N1CCC(NC(=O)C(NS(=O)(=O)c2ccc3c(c2)CCN3C(=O)CC)C(C)C)CC1 (stereo not drawn) | -2.64% (inactive) | 
44 | CCN(CCCNC(=O)c1cc(Nc2ccc(OC)cc2)nc2ccccc12)c1cccc(C)c1 |  | 20.6 µM (active)
45 | CC(=O)Oc1ccc(C(=O)Nc2nccs2)cc1 |  | inactive
46 | CCn1c(N)c(Br)c(=O)[nH]c1=O | 0.126% (inactive) | 
47 | CCNc1nc(Oc2ccc(C(=O)OC)cc2)nc(N2CCOCC2)n1 | -20.1% (inactive) | 
48 | CCc1nc2c(OCCC3CCCCC3)cccn2c1N(C)C(=O)c1ccco1 |  | 16.4 µM (active)
49 | Cn1ncc([N+](=O)[O-])c1C(=O)Nc1cc(Cl)ccc1Cl | -5.68% (inactive) | 
50 | O=C(COc1ccccc1)Nc1ccc(C(=O)N2CCCC2)cc1 | 22.5% (inactive) | 
51 | Cc1cc(=O)oc2c(C(=O)c3ccccc3)c(OCC(N)=O)ccc12 | -0.608% (inactive) | 
52 | CCn1c(SCc2ccccc2)nc2c(c1=O)SCC2 | -23.3% (inactive) | 

Row | Structure (SMILES) | activity change, negative = growth inhibition | Potency
53 | O=C(CSC(=S)N1CCOCC1)c1cc(Br)cc(Br)c1O | -13.5% (inactive) | 
54 | CCC(C)NC(=O)C1c2ccccc2C(=O)N1Cc1ccccc1 (stereo not drawn) | 14.2% (inactive) | 
55 | CC(CNS(=O)(=O)c1ccc(Br)cc1)CN(C)C (stereo not drawn) | -28.4% (inactive) | 
56 | Cc1cccc(NC(=O)C(C)N2C(=O)C3C4CC(C(Br)C4Br)C3C2=O)c1 (stereo not drawn) | 1.71% (inactive) | 
57 | C=CCOc1ccc(C(=O)Nc2ccccc2C(=O)N2CCCC2)cc1 | -21% (inactive) | 
58 | Cc1ccc(S(=O)(=O)N(C)C2(C)CCS(=O)(=O)C2)cc1 (stereo not drawn) | -11.5% (inactive) | 
59 | CCc1nnc(NS(=O)(=O)c2ccc(NC(=S)NC(=O)/C=C/c3cccs3)cc2)s1 | 4.4% (inactive) | 
60 | Cc1ccc(CN(C)C[C@@H]2OCc3cnnn3CCCC(=O)N([C@@H](C)CO)C[C@H]2C)cc1 | -26.1% (inactive) | 
61 | CCc1ccc(N2CC(C(=O)N3CCCCCC3)CC2=O)cc1 (stereo not drawn) | -15.7% (inactive) | 
62 | Cc1cccc(C)c1-n1nnnc1C1(C)CCC(=O)N1CCOc1ccccc1 (stereo not drawn) | -25.8% (inactive) | 
63 | COc1ccc(OC)c(S(=O)(=O)NCCC(C)C)c1 | -21.6% (inactive) | 
64 | Cc1ccc(-c2ccc(CCC(=O)O)n2-c2ccc(C(N)=O)cc2)cc1 | -15.2% (inactive) | 
65 | CC(=O)N(Cc1cc(=O)[nH]c2ccccc12)c1ccc(C)cc1C | -4.22% (inactive) | 
66 | COc1ccccc1Cn1c(=S)[nH]c2cc(C(=O)N3CCN(C)CC3)ccc2c1=O | -26.3% (inactive) | 
67 | O=c1c2ccccc2c(-c2ccccc2)nn1Cc1ccccc1 | -21.5% (inactive) | 
68 | COc1ccc(OC)c(C(C)NC(=S)Nc2ccc(S(=O)(=O)Nc3ncccn3)cc2)c1 (stereo not drawn) | 1.85% (inactive) | 
69 | Cc1ccccc1CS(=O)(=O)CC1(O)CCN(C(=O)c2cccc(C(F)(F)F)c2)CC1 | -6.73% (inactive) | 
70 | N#Cc1ccc(-c2ccc(Cl)cc2)nc1Oc1ccc(F)cc1 | 3.35% (inactive) | 
71 | O=C(COC(=O)c1cccnc1Cl)NC12CC3CC(CC(C3)C1)C2 | -12.2% (inactive) | 
72 | CC(=O)N[C@H]1[C@H]([C@H](O)[C@H](O)CO)OC(C(=O)O)=C[C@@H]1O | 7.34% (inactive) | 
73 | OC[C@@H]1O[C@H](n2cnc3c(SCc4ccccc4)ncnc32)[C@H](O)[C@H]1O |  | 11.2 µM (active)
74 | CCc1ccc(CN(C)C(C)C(=O)Nc2ccc(S(=O)(=O)N3CCCC3)cc2)cc1 (stereo not drawn) |  | 16.4 µM (active)
75 | COc1ccc(CNC(=O)c2ccc(Br)s2)cc1OC | -11.8% (inactive) | 
76 | CCOc1cccc(=O)c2c(C)n(CC3CCCO3)c(C)c12 (stereo not drawn) | -21.8% (inactive) | 
77 | COc1cccc(C(=O)NNC(=O)/C=C/c2ccccc2)c1 | 19.2% (inactive) | 
78 | COc1ccc(-c2onc(C)c2-c2ccc3c(c2)OCCO3)c(O)c1 |  | 18.4 µM (active)

Row | Structure (SMILES) | activity change, negative = growth inhibition | Potency
79 | O=C(NCc1ccncc1)C1CCN(C(=O)c2cccc(Cl)c2)CC1 | -8.32% (inactive) | 
80 | COc1ccc(-c2noc(CCC(=O)N3CCN(c4cccc(C)c4)CC3)n2)cc1 |  | 13 µM (active)
81 | O=C(CCC(=O)Nc1ccccc1)N/N=C/c1ccccc1F | 0.37% (inactive) | 
82 | O=C(Nc1ccccc1-c1ccccc1)c1cccs1 |  | 23.1 µM (active)
83 | CCC(C)N(C(=O)CSc1nnnn1-c1ccccc1OC)C1CCS(=O)(=O)C1 (stereo not drawn) | 15.2% (inactive) | 
84 | Cc1nc2nc(SCC(=O)NCc3ccco3)nn2c(C)c1Cc1ccccc1 | -22.9% (inactive) | 
85 | Cc1cc2oc(=O)cc(CN3CCN(S(=O)(=O)c4cccs4)CC3)c2cc1C(C)C |  | 20.6 µM (active)
86 | Cc1ccc(S(=O)(=O)N2CCN(C(=O)COC(=O)/C=C/c3cccc(Cl)c3)CC2)c(C)c1 |  | 23.1 µM (active)
87 | CCOC(=O)c1cnc(-n2nc(C)cc2C)nc1Nc1cccc(C(C)=O)c1 |  | 8.2 µM (active)
88 | Cc1nnc(NC(=O)CSc2nccn2-c2cccc(C)c2C)s1 |  | 3.26 µM (active)
89 | Cc1ccc(Cn2c(=O)n(Cc3nc(-c4ccccc4)no3)c(=O)c3cc4c(cc32)OCO4)cc1 | 10.7% (inactive) | 
90 | O=C(CCN1C(=O)[C@@H]2Cc3ccccc3CN2C1=O)NCc1ccccc1 | 9.34% (inactive) | 
91 | Cc1cccc(C2c3c(n(C)c(=O)n(C)c3=O)N=C3c4ccccc4C(=O)C32)c1 (stereo not drawn) | -57.1% (inactive) | 
92 | Cn1nnnc1SCC(=O)N1CCN(Cc2ccccc2)CC1 | -18.7% (inactive) | 
93 | CCCC(=O)N1CCc2[nH]c3ccccc3c2C1 | -23.5% (inactive) | 
94 | C=CCn1c(COc2ccccc2F)nnc1SCC(=O)N1CC(=O)Nc2ccccc21 | 0.578% (inactive) | 
95 | c1ccc(-c2csc(N3CCc4ccccc4C3)n2)cc1 | -1.48% (inactive) | 
96 | CCCCCn1c(=O)[nH]c2cc(C(=O)NCCCN3CCCCC3C)ccc2c1=O (stereo not drawn) | -29.4% (inactive) | 
97 | COc1ccc(NC(=O)CN(C)C(=O)c2n[nH]c3ccccc23)cc1 | -22.5% (inactive) | 
98 | CC1(C)CC(O)C(CCC(O)c2ccccc2)C(C)(C)N1 (stereo not drawn) | 4.92% (inactive) | 
99 | CC(C)CN(CC(C)C)CC(O)CN(c1ccccc1)S(=O)(=O)c1ccccc1[N+](=O)[O-] (stereo not drawn) |  | 23.1 µM (active)
100 | O=c1c(-c2ccc(F)cc2)nc2cncnc2n1-c1ccccc1 | -7.29% (inactive) | 
101 | CC(NC(=O)COC(=O)c1ccc(Cl)cc1O)c1ccc(F)cc1 (stereo not drawn) | -15.9% (inactive) | 
102 | Nc1ccc2nn(-c3ccc(Cl)cc3)nc2c1 |  | 9.2 µM (active)
103 | CC1CCCN(CC(O)COCc2ccccc2)C1 (stereo not drawn) | 0.169% (inactive) | 
